PubChem BioAssay AID602413 (Johns Hopkins Ion Channel Center, 2012)
The whole screen tested about 1,200 compounds, of which about 150 (12%) were called active.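 The calls were made as follows: active = ratio at least 3 SD above the weak peptide control, stable starting fluorescence, no direct agonism earlier; inactive = the rest.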 Shown is part of a subset that was picked to be rich in actives.

Target: Mas-related G-protein coupled receptor member X1 (Homo sapiens) (UniProt Q96LB2)
Assay: MrgX1 positive allosteric modulators, duplicate retest, confirmation, HEK293 cells, Fluo-4 calcium flux (AID 602413);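 also: compound followed by low BAM8-22 agonist challenge near EC20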
Conditions: MrgX1-HEK293, Fluo-4 calcium fluorescence, FDSS; at 10 µM; stronger effect = higher value

Sequence of Mas-related G-protein coupled receptor member X1 (Homo sapiens) (Q96LB2 whole entry, looked up): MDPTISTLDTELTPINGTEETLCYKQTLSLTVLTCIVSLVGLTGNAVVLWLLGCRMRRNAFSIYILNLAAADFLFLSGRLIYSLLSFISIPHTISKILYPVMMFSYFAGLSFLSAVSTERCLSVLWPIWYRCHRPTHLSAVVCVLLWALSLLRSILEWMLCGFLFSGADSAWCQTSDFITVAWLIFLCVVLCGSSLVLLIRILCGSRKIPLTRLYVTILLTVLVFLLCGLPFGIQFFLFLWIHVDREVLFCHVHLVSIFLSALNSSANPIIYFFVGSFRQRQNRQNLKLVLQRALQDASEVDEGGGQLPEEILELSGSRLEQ

SMILES	activation (ratio percentage)
C=CCN1C(=O)C2(C(C(=O)OCC)=C(N)Oc3c2c(=O)oc2ccccc32)c2ccccc21 (stereo unspecified)	29.5% (active)
